# According to the supplement of paper PMC11732987, “Enantioselective OTUD7B fragment discovery through chemoproteomics screening and high-throughput optimisation” (Communications Chemistry, 2025):
# A number with no mark means an inactive call.
# Tests used:
# Experiment in all cases: log2 ratio of Biotin-Ahx-Ub-VS probe labelling (fragment/DMSO); higher = less target engagement (more negative = stronger competition), active = hit call of the paper (q ≤ 0.05, log2 ratio ≤ -1)
# Conditions in all cases: compound concentration: 200 uM; treatment time: 3 h
# OTUD6B = biological target: T1, OTUD6B (UniProt Q8N6M0)
# T1 sequence (whole entry): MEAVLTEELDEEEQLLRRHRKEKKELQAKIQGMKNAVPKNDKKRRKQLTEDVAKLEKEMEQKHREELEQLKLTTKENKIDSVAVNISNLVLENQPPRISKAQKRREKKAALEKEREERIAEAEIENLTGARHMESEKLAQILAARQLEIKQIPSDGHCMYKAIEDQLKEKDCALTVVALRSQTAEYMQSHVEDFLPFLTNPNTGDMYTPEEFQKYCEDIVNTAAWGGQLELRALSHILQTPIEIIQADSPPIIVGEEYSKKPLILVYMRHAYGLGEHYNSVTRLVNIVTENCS
# Summary of the method: (§1)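 Lysate from HEK293T cells, 495 µg per sample in Tris/CHAPS/IGEPAL buffer with protease inhibitors, was treated for 3 h in triplicate with fragment at 200 µM or vehicle. Biotin-Ahx-Ub-VS was next added at 0.5 µM final for 1 h. The labelled DUBs were enriched with NeutrAvidin, digested with LysC and trypsin, and run by diaPASEF LC-MS/MS, with values given as average log2 fragment/vehicle ratios by unpaired t-test on global-median-normalised Spectronaut quantities of proteins with ≥2 unique peptides.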
# OTUD7B = biological target: T2, OTUD7B (UniProt Q6GQQ9)
# T2 sequence (whole entry): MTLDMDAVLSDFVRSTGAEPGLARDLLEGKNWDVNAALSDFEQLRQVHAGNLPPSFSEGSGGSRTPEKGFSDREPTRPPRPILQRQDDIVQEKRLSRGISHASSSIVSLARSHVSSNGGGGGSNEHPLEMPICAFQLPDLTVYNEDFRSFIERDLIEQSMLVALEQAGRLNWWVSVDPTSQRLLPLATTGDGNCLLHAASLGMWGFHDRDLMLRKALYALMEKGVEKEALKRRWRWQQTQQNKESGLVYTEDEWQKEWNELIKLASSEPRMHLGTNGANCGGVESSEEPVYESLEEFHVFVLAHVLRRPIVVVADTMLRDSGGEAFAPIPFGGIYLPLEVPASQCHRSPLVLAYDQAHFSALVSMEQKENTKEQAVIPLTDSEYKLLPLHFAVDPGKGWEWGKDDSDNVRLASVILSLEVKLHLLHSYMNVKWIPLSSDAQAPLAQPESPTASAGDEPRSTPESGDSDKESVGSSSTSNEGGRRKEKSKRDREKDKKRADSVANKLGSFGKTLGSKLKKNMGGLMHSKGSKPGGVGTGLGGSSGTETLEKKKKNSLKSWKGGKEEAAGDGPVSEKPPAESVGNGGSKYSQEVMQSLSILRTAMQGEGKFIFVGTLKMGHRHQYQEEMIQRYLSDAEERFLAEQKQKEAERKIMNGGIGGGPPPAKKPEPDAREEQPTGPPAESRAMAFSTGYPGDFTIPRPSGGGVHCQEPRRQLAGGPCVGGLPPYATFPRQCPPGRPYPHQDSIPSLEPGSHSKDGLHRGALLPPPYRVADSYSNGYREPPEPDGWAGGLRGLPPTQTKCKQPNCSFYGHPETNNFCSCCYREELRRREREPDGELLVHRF
# Summary of the method: as §1
# PRPF8 = PRPF8 (UniProt Q6P2Q9)
# Summary of the method: as §1
# PSMD7 = biological target: T3, PSMD7 (UniProt P51665)
# T3 sequence (whole entry): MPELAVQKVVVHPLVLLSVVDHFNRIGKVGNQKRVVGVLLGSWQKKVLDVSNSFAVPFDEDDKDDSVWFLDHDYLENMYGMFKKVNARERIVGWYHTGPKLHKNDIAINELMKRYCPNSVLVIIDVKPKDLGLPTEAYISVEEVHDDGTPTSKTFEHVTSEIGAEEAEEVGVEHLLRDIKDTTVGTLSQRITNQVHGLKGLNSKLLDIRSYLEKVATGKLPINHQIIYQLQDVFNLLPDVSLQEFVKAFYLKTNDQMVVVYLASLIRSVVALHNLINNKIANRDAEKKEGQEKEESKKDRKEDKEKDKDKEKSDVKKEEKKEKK
# Summary of the method: as §1
# UCHL1 = UCHL1 (UniProt P09936)
# Summary of the method: as §1
# UCHL3 = biological target: T4, UCHL3 (UniProt P15374)
# T4 sequence (whole entry): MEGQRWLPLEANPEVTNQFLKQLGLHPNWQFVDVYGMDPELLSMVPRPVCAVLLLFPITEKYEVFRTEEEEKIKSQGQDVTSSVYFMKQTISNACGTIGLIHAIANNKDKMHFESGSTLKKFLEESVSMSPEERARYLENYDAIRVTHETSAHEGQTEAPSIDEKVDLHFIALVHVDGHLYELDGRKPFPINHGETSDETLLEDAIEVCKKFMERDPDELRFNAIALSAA
# Summary of the method: as §1
# UCHL5 = biological target: T5, UCHL5 (UniProt Q9Y5K5)
# T5 sequence (whole entry): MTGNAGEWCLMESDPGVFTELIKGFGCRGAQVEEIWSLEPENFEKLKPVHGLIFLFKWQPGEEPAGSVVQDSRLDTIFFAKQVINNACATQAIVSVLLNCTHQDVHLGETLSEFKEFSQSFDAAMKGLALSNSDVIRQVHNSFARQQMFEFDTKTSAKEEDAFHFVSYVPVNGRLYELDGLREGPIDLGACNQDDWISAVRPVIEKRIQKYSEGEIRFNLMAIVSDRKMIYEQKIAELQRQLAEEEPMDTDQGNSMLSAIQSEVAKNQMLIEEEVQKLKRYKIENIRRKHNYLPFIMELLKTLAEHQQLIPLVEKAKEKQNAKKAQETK
# Summary of the method: as §1
# USP10 = USP10 (UniProt Q14694)
# Summary of the method: as §1
# USP15 = biological target: T6, USP15 (UniProt Q9Y4E8)
# T6 sequence (whole entry): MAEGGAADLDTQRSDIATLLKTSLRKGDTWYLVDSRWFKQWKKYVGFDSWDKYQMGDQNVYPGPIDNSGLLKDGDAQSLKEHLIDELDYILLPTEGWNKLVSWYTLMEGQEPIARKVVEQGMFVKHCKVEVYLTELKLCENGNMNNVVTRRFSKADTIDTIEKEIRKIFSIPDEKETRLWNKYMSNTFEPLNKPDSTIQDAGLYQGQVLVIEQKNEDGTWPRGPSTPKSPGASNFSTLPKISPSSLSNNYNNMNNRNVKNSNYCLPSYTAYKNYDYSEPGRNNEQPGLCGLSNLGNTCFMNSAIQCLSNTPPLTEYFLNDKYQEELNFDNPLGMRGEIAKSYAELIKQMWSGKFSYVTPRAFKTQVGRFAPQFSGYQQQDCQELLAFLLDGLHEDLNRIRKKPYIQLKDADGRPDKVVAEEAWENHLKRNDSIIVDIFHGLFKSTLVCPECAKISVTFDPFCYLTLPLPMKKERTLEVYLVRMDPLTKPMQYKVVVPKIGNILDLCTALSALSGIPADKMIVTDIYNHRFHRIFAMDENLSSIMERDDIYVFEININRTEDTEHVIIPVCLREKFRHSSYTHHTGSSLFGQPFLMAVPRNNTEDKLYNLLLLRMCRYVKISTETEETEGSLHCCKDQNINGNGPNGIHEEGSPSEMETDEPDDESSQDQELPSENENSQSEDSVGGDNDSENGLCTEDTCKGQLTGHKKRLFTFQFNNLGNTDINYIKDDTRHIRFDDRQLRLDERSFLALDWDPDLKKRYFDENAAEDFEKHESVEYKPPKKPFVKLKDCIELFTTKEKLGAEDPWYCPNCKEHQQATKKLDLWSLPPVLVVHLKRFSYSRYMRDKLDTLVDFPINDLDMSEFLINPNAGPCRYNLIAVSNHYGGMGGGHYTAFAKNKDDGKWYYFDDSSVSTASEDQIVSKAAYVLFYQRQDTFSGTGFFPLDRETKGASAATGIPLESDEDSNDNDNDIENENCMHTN
# Summary of the method: as §1
# USP16 = USP16 (UniProt Q9Y5T5)
# Summary of the method: as §1
# USP10, sequence (Q14694 whole entry): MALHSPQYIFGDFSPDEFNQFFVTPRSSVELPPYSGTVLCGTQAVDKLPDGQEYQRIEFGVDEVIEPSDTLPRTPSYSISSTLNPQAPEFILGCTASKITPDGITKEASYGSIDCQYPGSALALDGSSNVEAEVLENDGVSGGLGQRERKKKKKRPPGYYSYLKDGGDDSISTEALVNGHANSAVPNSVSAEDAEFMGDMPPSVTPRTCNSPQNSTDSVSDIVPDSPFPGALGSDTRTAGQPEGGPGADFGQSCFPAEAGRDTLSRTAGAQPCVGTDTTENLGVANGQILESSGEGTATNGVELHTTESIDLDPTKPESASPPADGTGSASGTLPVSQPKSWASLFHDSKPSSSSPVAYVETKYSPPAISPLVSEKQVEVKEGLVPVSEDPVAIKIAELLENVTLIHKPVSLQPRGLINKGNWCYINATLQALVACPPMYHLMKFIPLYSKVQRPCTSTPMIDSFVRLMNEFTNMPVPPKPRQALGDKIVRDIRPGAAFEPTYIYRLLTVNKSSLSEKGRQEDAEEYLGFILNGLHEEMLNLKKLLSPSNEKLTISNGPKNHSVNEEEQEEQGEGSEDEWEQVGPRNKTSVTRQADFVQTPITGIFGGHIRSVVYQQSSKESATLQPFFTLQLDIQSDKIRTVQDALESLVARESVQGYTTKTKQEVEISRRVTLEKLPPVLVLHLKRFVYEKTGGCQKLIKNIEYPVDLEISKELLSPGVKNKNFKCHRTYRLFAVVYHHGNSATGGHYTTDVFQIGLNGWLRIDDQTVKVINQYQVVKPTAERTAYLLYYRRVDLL
# USP16, sequence (Q9Y5T5 whole entry, looked up): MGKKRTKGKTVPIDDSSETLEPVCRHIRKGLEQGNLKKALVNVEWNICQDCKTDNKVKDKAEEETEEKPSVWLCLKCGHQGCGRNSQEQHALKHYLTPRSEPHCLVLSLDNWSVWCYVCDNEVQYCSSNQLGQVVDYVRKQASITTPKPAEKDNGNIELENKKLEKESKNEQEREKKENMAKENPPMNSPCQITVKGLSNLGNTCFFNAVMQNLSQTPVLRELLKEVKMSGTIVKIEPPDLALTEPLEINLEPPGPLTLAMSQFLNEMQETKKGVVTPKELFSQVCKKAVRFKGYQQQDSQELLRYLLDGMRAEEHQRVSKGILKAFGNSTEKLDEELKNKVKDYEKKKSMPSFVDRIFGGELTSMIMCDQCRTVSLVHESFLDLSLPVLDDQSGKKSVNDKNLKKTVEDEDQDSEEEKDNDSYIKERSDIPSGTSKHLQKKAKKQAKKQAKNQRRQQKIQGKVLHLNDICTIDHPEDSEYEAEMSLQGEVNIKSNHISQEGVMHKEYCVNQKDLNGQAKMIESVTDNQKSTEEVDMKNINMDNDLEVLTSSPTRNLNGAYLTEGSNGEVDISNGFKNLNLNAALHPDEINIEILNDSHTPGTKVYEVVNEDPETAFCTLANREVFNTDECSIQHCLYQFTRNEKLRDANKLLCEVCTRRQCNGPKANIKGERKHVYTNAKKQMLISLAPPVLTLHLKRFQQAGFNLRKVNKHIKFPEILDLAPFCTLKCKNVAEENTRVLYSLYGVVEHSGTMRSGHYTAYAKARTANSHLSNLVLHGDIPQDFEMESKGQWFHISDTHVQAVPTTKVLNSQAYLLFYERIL
# UCHL1, sequence (P09936 whole entry, looked up): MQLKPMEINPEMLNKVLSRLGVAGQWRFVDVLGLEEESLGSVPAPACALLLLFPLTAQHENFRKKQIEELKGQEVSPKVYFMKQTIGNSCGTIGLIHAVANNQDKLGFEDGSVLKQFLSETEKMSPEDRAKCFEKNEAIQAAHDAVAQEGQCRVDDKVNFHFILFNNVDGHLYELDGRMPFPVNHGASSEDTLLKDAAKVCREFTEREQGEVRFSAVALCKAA
compound,measurement,setting,value
O=C(CCl)N1CCc2sccc2C1,log2 ratio of Biotin-Ahx-Ub-VS probe labelling,OTUD6B,-0.251
same,log2 ratio of Biotin-Ahx-Ub-VS probe labelling,OTUD7B,-1.08 (active)
same,log2 ratio of Biotin-Ahx-Ub-VS probe labelling,PRPF8,0.249
same,log2 ratio of Biotin-Ahx-Ub-VS probe labelling,PSMD7,-0.000885
same,log2 ratio of Biotin-Ahx-Ub-VS probe labelling,UCHL1,-1.18 (active)
same,log2 ratio of Biotin-Ahx-Ub-VS probe labelling,UCHL3,-0.458
same,log2 ratio of Biotin-Ahx-Ub-VS probe labelling,UCHL5,-0.259
same,log2 ratio of Biotin-Ahx-Ub-VS probe labelling,USP10,-0.16
same,log2 ratio of Biotin-Ahx-Ub-VS probe labelling,USP15,-0.737
same,log2 ratio of Biotin-Ahx-Ub-VS probe labelling,USP16,-0.278
